Source: PubChem BioAssay (The Scripps Research Institute Molecular Screening Center)
Rows were chosen to be rich in hits. Some 4.1% of all compounds tested hit in one or more screens of this group.
ssDAF12 agonist: activates DAF-12 receptor from parasite S. stercoralis | activation, % at 6.8 µM | HEK293 ssDAF-12/GRIP1 lit1-tk-luc reporter, luminescence; % of 3 µM dafachronic acid response | 1% of 370,000 active;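 active = activation above the mean over all tested compounds plus 3 SD, cut at about 0.9% in these data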;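 also: 0% = DMSO-only wells and 100% = 3 µM delta7-dafachronic acid wells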
DAX1 inh-1: inhibitors of DAX1 repression of SF-1 activated StAR promoter | HEK293T StAR-luciferase reporter, SF-1/DAX-1 repression relief | inhibition, % at 6.8 µM | 1.1% of 370,000 active | AID 652010;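 active = inhibition above the mean over all tested compounds plus 3 SD, cut at about 3.6% in these data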;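 also: 0% = DAX-1 cells with DMSO and 100% = cells lacking DAX-1 with DMSO; higher inhibition means more luminescence from relief of DAX-1 repression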
hcDAF12 agonist: activators of H. contortus DAF-12 nuclear receptor. HEK293 hcDAF-12 lit1-tk-luc reporter, luminescence; 0% DMSO, 100% Δ7-dafachronic acid. activation, % at 6.8 µM. 1.4% of 370,000 active. AID 652067;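 active = activation above the mean of all tested compounds plus 3 SD, cut at about 5.5% in these data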;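 also: 100% = response to 3 µM Δ7-dafachronic acid high control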
hgDAF12 agonist: hgDAF-12 agonism, primary luciferase screen; activation, % at 6.8 µM; AID 687014; 1.8% of 370,000 active; HEK293 GAL4-hgDAF12 UAS-luciferase reporter, agonist luminescence; normalized to butyrate control;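 active = activation above a cutoff set at the mean of all screened compounds plus 3 SD, cut at about 10% in these data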;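 also: 0% = DMSO wells and 100% = sodium butyrate wells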
DAX1 inh-2: inhibits human nuclear receptor DAX1 | HEK293 Gal4-DAX1 luciferase reporter, luminescence | inhibition, % at 6.75 µM | 0.99% of 340,000 active;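 active = inhibition above the mean over all tested compounds plus 3 SD, cut at about 4.2% in these data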;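 also: 0% = DAX1-transfected cells with DMSO and 100% = empty-vector control cells with DMSO; inhibition shows as a rise in luminescence from relieved DAX1 repression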
Target sequence (P51843 207-470 limits assumed): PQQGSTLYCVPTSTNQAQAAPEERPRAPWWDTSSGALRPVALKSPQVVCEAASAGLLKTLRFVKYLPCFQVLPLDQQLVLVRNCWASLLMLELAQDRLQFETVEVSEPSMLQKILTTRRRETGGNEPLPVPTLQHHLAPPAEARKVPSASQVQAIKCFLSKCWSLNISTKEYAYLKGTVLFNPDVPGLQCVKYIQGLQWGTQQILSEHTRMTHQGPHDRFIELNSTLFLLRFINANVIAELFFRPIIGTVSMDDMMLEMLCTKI
DAX1 inh confirm: NR0B1 (human) inhibition, confirmation; shares compounds with DAX1 inh-1; HEK293T StAR-promoter luciferase reporter, SF-1/DAX-1 repression; inhibition, % at 6.8 µM; 87% of 2,400 active; AID 652134;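 active = inhibition above the average of every tested compound plus 3 SD, cut at about 3.8% in these data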;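 also: 0% = DAX-1 cells with DMSO and 100% = no DAX-1 control cells with DMSO; active compounds raise luminescence by relieving repression of the StAR reporter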
SF1 mutant ctr: nonselective inhibitor or artifact in SF-1 mutant DAX1 counter-screen. shares compounds with DAX1 inh-1. HEK293 StAR-luciferase, SF-1 AF2 mutant, luminescence. inhibition, % at 6.8 µM. 78% of 2,400 active. AID 652136;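 active = inhibition above the mean of all tested compounds plus 3 SD, cut at about 3% in these data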;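 also: 0% = DAX-1 transfected cells with DMSO and 100% = cells without DAX-1 with DMSO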
LXR ag: counter-screen for hcDAF-12 agonists: agonists of human LXR-beta; shares compounds with hcDAF12 agonist; HEK293 Gal4-LXR tk-luc reporter, luminescence, 24 h; normalized: DMSO 0%, positive control 100%; activation, % at 6.8 µM; 3,400 tested, under 10 active; AID 743027;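 active = mean percent activation of the reporter above a cutoff set as the average over tested compounds plus their standard deviation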
hcDAF12 ag: hcDAF-12 agonism, confirmation assay. activation, % at 6.8 µM. shares compounds with hcDAF12 agonist. 61% of 3,400 active. HEK293 hcDAF-12 lit1-tk-luc reporter, luminescence; % of Δ7-dafachronic acid response;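 active = mean activation across triplicate tests above the threshold derived from the earlier primary screen, cut at about 5.5% in these data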;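 also: 0% = DMSO only wells and 100% = 3 µM Δ7-dafachronic acid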
Numbers without * were called inactive; . = not tested or not shown.

SMILES	ssDAF12 agonist	DAX1 inh-1	hcDAF12 agonist	hgDAF12 agonist	DAX1 inh-2	DAX1 inh confirm	SF1 mutant ctr	LXR ag	hcDAF12 ag
Cc1ccc2nc(-c3ccc(NC(=O)C4CCCO4)cc3)[nH]c2c1 (stereo unspecified)	1	7.3*	7.7*	9	-1	12*	6.2*	2	5
Nc1[nH]c2cc(Cl)ccc2c1C(=O)N1CCOCC1	0	1	4	1	.	.	.	.	.
CC1(NC(=O)Nc2ccccc2)CCS(=O)(=O)C1 (stereo unspecified)	-1	0	-1	-2	.	.	.	.	.
COc1cccc(CNC(=O)[C@H]2CCCN2C(=O)[C@H]2CCCN2C(=O)c2cccc(Cl)c2)c1	-1	0	0	-1	.	.	.	.	.
Clc1ccccc1OCc1nc(-c2ccccn2)no1	1	5.7*	6.6*	11*	1	14*	6.6*	1	7.8*
C=CCN1C[C@H](COC(=O)c2cccc(C)c2)Oc2cccc(F)c2S1(=O)=O	-1	-2	-1	-3	.	.	.	.	.
O=C1C(=C2CCc3ccccc32)Cc2ccccc21	2.3*	7.1*	15*	21*	.	16*	9.0*	2	21*
Cc1cccnc1NC(=O)c1sc2ccccc2c1Cl	0	10*	3	13*	1	11*	5.3*	.	.
COc1cccc(-c2nc(-c3cccs3)no2)c1	4.0*	5.3*	15*	26*	3	17*	11*	2	16*
O=S1(=O)c2c(NCc3ccco3)cccc2Oc2ccccc2CN1Cc1cn(Cc2ccccc2C(F)(F)F)nn1	-2	-1	-4	-2	.	.	.	.	.
O=C([C@@H]1C[C@H]1c1ccccc1)N1CCC(Oc2cccnc2)CC1	-1	0	0	0	.	.	.	.	.
N/C(=N\OC(=O)c1ccccc1)c1ccn[nH]1	1	12*	4	10	1	8.2*	4.9*	.	.
NC(=O)c1c(NC(=O)c2cc3ccccc3o2)sc2c1CCC2	1.9*	4.8*	9.9*	13*	3	14*	7.6*	2	15*
Cc1ccc2oc(C(=O)NCCC3CCCCO3)c(C)c2c1 (stereo unspecified)	0	10*	8.5*	13*	1	7.5*	4.2*	2	14*
CCOc1ccc(N/C=C/C(=O)c2ccccc2)c([N+](=O)[O-])c1	0	7.5*	11*	9	-2	1	-2	1	4
Oc1cccc(/C=N/Nc2cccc3cccnc23)c1	3.7*	5.7*	21*	23*	3	20*	10*	2	25*
Cc1cnc(NC(=O)c2sc3ccccc3c2Cl)s1	3.1*	5.4*	17*	30*	2	6.4*	2	2	17*
O=C(O)c1ccc(N/N=C/c2cc3cc4c(cc3nc2Cl)OCCO4)cc1	2.9*	7.3*	12*	24*	-5	25*	9.6*	3	20*
FC(F)(F)c1ccccc1Cc1c(-c2ccco2)nc2c3ccccc3ccn12	1	-1	2	-1	.	.	.	.	.
O=C(Nc1nc2ccccc2[nH]1)c1ccc(F)cc1	1.2*	5.3*	8.0*	13*	-2	14*	8.9*	1	5
CC(=O)Nc1sc2c(c1C(N)=O)CCC2	-1	0	1	0	0	.	.	.	.
COc1ccccc1OCC(=O)NNC(=O)CSC(=S)N1CCCC1	0	5.1*	0	-1	-1	-1	0	.	.
Cc1ccnc(NC(=O)c2sc3ccccc3c2Cl)c1	0	8.0*	8.7*	16*	1	6.9*	2	1	10*
CN(C(=O)/C=C/c1ccccc1)C1CCS(=O)(=O)C1 (stereo unspecified)	-1	0	1	2	2	.	.	.	.
CN(CCOc1ccc(Cl)cc1)CC(=O)Nc1ccc(OC(F)F)cc1	-1	0	-1	0	2	.	.	.	.
SMILES	ssDAF12 agonist	DAX1 inh-1	hcDAF12 agonist	hgDAF12 agonist	DAX1 inh-2	DAX1 inh confirm	SF1 mutant ctr	LXR ag	hcDAF12 ag
CNc1snc(C)c1C(=O)OC(C)C(=O)Nc1cccc(OC)c1 (stereo unspecified)	-2	-3	-3	-1	0	.	.	.	.
O=C(Nc1nc2cc3c(cc2s1)OCCO3)c1ccncc1	-1	3	0	8	3	.	.	.	.
O=S1(=O)c2ccc(N3CCCC3)cc2Oc2ccccc2CN1Cc1cn(Cc2ccccc2C(F)(F)F)nn1	-2	-1	-3	-2	.	.	.	.	.
CC(C)C(=O)Nc1ccc(Nc2ccccc2)cc1	-1	0	-2	9	-1	.	.	.	.
CCOc1cc(/C=N/O)ccc1OCc1ccc(C)cc1	-2	0	0	2	0	.	.	.	.
Cc1cc(OCCCN2CCC(C(O)(c3ccccc3)c3ccccc3)CC2)ccc1Br	-1	0	0	0	.	.	.	.	.
Cc1ccnc(NC(=O)CNC(=O)c2sc3ccccc3c2Cl)c1	0	10*	5	10	1	11*	7.2*	.	.
CC(C)(C)c1ccc(C(=O)NC(=S)N2CCOCC2)cc1	0	7.0*	3	13*	4	8.8*	3.4*	.	.
N/C(=N\OC(=O)c1ccccc1Cl)c1ccccc1	3.3*	6.1*	17*	18*	2	19*	11*	3	26*
O=C(N/N=C/c1ccc(F)cc1)c1ccc(Br)cc1	-2	0	-2	2	1	.	.	.	.
COC(=O)[C@]12C[C@H](CC(=O)NCC3CCCCC3)C(=O)N(Cc3ccc(Cl)cc3Cl)C1=C[C@H](C(C)(C)C)O[C@@H]2C	0	1	-2	2	.	.	.	.	.
CCOc1ccccc1NC(=O)C(OC(=O)C1CC1)c1ccccc1 (stereo unspecified)	-1	0	-1	-1	1	.	.	.	.
O=C(/C=C\Nc1cccc(F)c1)c1ccc2c(c1)OCO2	0	4.7*	9.0*	12*	-3	6.8*	-1	1	7.2*
O=S(=O)(/N=C(/Nc1nc2ccccc2s1)c1ccccc1)c1ccccc1	1.5*	14*	8.9*	12*	0	5.0*	4.2*	1	3
COc1cc2c(c(OC3OC(CO)C(O)C(O)C3O)c1)C(=O)CC(c1ccc(O)cc1)O2 (stereo unspecified)	-1	0	-1	1	.	.	.	.	.
Cc1cc(N2CCNC[C@@H]2C)ccc1N1CCN(Cc2ccccc2)[C@H](C)C1	-1	0	-1	0	.	.	.	.	.
